Experimental data as given in the supplement of paper PMC12819154, “High-throughput peptide-centric local stability assay extends protein–ligand identification to membrane proteins, tissues and bacteria” (Nature Structural & Molecular Biology, 2025).

Each target was assayed with CN[C@@H]1C[C@H]2O[C@@](C)([C@@H]1OC)n1c3ccccc3c3c4c(c5c6ccccc6n2c5c31)C(=O)NC4 [staurosporine] (assay: log2 fold change of tryptic peptide abundance, ligand vs vehicle (limited proteolysis) (log2 ratio); higher = more trypsin-susceptible (destabilized)). Settings: ligand concentration: 20 uM; sample: mouse liver crude lysate; replicate design: treated separately.

Chain of UniProt Q2NL51 (Q2NL51 whole entry): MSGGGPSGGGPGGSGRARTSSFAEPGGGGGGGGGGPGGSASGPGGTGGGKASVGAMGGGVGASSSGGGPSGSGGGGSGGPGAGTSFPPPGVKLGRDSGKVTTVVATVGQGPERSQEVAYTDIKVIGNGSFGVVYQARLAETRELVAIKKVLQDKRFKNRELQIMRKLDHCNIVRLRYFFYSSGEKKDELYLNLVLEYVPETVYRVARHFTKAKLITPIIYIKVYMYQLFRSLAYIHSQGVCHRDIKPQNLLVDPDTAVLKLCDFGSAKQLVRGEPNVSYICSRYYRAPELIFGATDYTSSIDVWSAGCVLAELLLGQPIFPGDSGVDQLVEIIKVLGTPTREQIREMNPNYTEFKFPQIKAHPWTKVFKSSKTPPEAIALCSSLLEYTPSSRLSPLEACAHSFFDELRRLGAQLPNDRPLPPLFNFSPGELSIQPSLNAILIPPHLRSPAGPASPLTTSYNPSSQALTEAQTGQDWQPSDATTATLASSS
Chain of UniProt Q99LC5 (Q99LC5 whole entry): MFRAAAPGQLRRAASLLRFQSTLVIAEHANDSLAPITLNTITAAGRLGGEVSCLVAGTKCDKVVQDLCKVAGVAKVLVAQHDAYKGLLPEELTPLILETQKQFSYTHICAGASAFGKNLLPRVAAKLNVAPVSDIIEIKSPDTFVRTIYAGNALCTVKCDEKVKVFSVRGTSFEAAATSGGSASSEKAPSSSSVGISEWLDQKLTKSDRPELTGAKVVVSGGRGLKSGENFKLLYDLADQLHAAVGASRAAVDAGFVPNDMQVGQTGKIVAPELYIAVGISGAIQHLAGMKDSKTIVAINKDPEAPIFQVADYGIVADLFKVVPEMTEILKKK
Chain of UniProt P24549 (P24549 whole entry): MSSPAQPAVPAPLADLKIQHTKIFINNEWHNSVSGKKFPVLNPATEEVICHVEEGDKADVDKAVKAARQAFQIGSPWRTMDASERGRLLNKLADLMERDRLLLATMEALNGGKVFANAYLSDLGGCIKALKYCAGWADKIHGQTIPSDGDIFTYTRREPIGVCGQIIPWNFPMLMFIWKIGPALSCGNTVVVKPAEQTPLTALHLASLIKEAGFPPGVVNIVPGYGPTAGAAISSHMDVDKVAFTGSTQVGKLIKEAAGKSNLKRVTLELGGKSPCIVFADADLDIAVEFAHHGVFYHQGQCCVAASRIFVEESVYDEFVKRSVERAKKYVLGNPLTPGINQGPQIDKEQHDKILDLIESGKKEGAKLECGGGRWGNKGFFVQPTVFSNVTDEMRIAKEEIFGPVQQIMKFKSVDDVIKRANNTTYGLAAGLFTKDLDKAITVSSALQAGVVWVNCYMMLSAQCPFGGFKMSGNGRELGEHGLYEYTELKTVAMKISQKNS
Chain of UniProt P70697 (P70697 whole entry): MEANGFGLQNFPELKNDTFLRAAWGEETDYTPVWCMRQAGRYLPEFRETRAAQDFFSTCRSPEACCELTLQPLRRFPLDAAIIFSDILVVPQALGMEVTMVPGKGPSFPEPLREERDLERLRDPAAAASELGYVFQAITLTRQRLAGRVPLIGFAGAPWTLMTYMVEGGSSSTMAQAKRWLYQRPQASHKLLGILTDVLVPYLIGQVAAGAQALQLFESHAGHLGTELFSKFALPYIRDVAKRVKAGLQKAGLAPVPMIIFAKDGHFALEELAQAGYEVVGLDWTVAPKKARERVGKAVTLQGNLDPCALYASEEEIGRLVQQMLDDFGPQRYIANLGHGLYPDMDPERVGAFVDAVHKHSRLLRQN
Chain of UniProt Q9ERE3 (Q9ERE3 whole entry): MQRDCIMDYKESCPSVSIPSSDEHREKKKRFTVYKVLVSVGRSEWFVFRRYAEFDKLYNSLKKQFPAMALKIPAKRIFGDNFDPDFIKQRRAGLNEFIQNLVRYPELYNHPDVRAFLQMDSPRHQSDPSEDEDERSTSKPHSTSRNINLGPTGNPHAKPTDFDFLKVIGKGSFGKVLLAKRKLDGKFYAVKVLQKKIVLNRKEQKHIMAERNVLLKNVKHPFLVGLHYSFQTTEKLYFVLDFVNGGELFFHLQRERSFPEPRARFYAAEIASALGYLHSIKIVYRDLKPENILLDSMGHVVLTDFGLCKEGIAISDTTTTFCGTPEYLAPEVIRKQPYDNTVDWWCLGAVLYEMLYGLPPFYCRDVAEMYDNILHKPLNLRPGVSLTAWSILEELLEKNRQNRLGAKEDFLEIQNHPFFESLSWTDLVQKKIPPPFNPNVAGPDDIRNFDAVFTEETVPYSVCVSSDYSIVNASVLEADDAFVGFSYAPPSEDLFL
Chain of UniProt Q60772 (Q60772 whole entry): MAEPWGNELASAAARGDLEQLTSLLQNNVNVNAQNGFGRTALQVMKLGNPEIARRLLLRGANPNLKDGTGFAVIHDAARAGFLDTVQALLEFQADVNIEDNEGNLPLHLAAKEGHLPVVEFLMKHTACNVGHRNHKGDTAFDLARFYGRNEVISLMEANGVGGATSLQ
Chain of UniProt Q6PDI5 (Q6PDI5 whole entry): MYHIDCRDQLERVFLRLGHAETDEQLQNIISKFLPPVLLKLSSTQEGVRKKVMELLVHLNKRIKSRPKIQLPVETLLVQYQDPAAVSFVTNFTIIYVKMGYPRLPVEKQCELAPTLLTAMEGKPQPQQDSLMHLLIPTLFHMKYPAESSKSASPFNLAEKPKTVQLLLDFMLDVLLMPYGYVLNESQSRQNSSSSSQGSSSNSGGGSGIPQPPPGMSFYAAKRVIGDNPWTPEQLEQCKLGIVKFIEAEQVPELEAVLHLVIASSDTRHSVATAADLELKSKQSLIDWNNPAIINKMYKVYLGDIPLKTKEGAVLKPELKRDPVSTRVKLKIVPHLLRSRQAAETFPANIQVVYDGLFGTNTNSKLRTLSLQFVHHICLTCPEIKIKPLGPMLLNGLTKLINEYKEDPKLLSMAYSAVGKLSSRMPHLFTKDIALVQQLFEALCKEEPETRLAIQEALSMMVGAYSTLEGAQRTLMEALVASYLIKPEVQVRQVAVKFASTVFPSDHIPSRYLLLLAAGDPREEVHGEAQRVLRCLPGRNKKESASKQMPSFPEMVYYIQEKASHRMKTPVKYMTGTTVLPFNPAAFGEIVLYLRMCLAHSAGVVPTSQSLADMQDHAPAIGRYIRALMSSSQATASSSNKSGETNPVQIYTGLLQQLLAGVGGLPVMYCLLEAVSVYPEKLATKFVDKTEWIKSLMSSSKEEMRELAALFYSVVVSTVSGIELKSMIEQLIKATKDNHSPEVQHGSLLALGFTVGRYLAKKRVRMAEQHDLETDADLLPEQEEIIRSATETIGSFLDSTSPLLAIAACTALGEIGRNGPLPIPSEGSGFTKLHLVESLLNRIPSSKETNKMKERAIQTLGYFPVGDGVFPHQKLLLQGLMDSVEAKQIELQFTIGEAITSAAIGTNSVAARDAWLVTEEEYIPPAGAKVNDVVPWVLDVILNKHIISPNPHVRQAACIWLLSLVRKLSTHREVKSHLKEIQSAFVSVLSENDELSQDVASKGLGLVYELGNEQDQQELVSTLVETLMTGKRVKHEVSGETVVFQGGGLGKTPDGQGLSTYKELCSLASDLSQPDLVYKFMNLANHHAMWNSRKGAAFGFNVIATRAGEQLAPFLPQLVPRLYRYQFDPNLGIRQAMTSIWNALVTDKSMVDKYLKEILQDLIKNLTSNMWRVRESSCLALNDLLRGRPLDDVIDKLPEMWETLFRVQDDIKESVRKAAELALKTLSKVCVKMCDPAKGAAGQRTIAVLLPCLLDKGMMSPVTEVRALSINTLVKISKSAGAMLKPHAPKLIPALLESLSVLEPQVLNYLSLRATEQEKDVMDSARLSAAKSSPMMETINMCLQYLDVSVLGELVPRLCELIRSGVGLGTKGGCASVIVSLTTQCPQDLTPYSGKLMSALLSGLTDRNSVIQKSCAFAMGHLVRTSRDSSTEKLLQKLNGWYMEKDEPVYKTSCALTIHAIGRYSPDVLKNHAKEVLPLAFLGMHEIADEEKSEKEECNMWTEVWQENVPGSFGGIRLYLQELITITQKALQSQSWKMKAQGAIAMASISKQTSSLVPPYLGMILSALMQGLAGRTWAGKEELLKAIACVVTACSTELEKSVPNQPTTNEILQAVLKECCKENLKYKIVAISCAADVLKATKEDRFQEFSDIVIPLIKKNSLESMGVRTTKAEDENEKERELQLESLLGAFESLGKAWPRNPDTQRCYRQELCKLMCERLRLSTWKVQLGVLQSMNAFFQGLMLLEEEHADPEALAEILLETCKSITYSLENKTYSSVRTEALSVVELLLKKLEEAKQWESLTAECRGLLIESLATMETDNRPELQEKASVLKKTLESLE
Chain of UniProt Q8BW96 (Q8BW96 whole entry): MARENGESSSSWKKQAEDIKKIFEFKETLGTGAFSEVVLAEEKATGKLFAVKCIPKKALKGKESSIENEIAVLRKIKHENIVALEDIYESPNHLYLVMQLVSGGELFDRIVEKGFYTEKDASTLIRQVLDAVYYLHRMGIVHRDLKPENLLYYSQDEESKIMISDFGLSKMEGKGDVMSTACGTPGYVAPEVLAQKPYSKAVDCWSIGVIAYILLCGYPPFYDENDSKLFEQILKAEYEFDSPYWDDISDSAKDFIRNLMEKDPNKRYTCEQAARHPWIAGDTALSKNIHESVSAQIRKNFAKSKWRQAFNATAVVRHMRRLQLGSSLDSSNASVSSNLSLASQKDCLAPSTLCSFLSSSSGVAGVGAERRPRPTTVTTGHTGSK
Chain of UniProt P22315 (P22315 whole entry): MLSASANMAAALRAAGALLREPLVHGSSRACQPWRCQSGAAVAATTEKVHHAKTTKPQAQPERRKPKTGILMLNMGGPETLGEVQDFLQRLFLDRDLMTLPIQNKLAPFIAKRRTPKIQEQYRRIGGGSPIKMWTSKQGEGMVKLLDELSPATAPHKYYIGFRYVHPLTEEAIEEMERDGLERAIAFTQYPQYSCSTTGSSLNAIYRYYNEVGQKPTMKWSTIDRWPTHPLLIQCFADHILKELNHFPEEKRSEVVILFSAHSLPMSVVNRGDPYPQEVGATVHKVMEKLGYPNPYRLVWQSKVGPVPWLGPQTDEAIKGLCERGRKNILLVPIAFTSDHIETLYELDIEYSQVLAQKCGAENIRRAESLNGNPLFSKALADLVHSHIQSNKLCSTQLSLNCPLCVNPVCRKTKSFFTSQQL

| Target | log2 fold change |
| --- | --- |
| UniProt P24549 (peptide sequence: SVDDVIKR, peptide start residue: 413) | -0.205 |
| UniProt Q60772 (peptide sequence: LGNPEIAR, peptide start residue: 47) | 0.494 |
| UniProt P31938 (peptide sequence: VSHKPSGLVMAR, peptide start residue: 85) | -0.899 |
| UniProt P83510 (peptide sequence: NIATYYGAFIK, peptide start residue: 81) | -0.608 |
| UniProt Q60855 (peptide sequence: DLKPENILVDRDFHIK, peptide start residue: 138) | 1.33 |
| UniProt Q9WVD5 (peptide sequence: TYSQVGFR, peptide start residue: 54) | -1.35 |
| UniProt O89112 (peptide sequence: AFPNPYADYNK, peptide start residue: 5) | 0.594 |
| UniProt P53395 (peptide sequence: DRTEPVTGFQK, peptide start residue: 251) | 0.423 |
| UniProt Q9ERE3 (peptide sequence: PTDFDFLK, peptide start residue: 32) | -2.47 |
| UniProt O88630 (peptide sequence: MNTLANRFPAVNSLIQR, peptide start residue: 205) | 0.676 |
| UniProt Q9Z2A0 (peptide sequence: HIIKENKVPYVTR, peptide start residue: 120) | -2.47 |
| UniProt P70268 (peptide sequence: EGMGYGDR, peptide start residue: 805) | -3.03 |
| UniProt Q7TMY8 (peptide sequence: HLGYTLCK, peptide start residue: 3630) | 0.491 |
| UniProt Q3TLP5 (peptide sequence: GLLPGAGGTQR, peptide start residue: 170) | 0.658 |
| UniProt Q8CIN4 (peptide sequence: TIVSIGDPK, peptide start residue: 238) | -2.05 |
| UniProt O35488 (peptide sequence: YELIKYDVEKDEPVR, peptide start residue: 394) | 0.821 |
| UniProt Q8CAQ8 (peptide sequence: ATEKQHIELALEK, peptide start residue: 423) | -1.29 |
| UniProt Q6P4S6 (peptide sequence: LIAECQQLKEER, peptide start residue: 329) | -1.43 |
| UniProt P97872 (peptide sequence: DSSGGSLVTVR, peptide start residue: 507) | -1.1 |

| Target | log2 fold change |
| --- | --- |
| UniProt P11798 (peptide sequence: DLKPENLLLASK, peptide start residue: 136) | -3.02 |
| UniProt P42932 (peptide sequence: AIAGTGANVIVTGGK, peptide start residue: 282) | -0.803 |
| UniProt O70551 (peptide sequence: SAEHYTETALDEIR, peptide start residue: 113) | -2.75 |
| UniProt Q04735 (peptide sequence: LEHEEGAPCTAIR, peptide start residue: 154) | -2.38 |
| UniProt P22315 (peptide sequence: LFLDRDLMTLPIQNK, peptide start residue: 91) | -1.03 |
| UniProt Q62120 (peptide sequence: VLPQDKEYYK, peptide start residue: 1000) | -1.02 |
| UniProt Q9WUN2 (peptide sequence: VFNNISFLRPVDVQMR, peptide start residue: 39) | -2.34 |
| UniProt Q8BK48 (peptide sequence: DFRPPYVK, peptide start residue: 447) | -1.1 |
| UniProt P16331 (peptide sequence: RKQFADIAYNYR, peptide start residue: 158) | -0.336 |
| UniProt P70697 (peptide sequence: FALPYIR, peptide start residue: 232) | 0.384 |
| UniProt Q9QXX4 (peptide sequence: AGQTTYNGVTDCFRK, peptide start residue: 555) | 0.466 |
| UniProt Q2NL51 (peptide sequence: LCDFGSAK, peptide start residue: 198) | -4.01 |
| UniProt Q9DB41 (peptide sequence: GAAVNLTLVTPEK, peptide start residue: 68) | 0.677 |
| UniProt Q6PDI5 (peptide sequence: NLTSNMWR, peptide start residue: 1165) | 0.284 |
| UniProt Q99LC5 (peptide sequence: TIYAGNALCTVK, peptide start residue: 147) | 0.35 |
| UniProt Q8BW96 (peptide sequence: IMISDFGLSK, peptide start residue: 161) | -1.32 |
| UniProt Q920L1 (peptide sequence: VAPLVQSLCAK, peptide start residue: 402) | 0.439 |
| UniProt Q3U214 (peptide sequence: YFLEMQDKLER, peptide start residue: 260) | 0.698 |
| UniProt Q9EQ20 (peptide sequence: YQQLIKENLKEIAR, peptide start residue: 108) | -0.315 |
